Assay results as given in PubChem BioAssay (EPA / NIEHS).
Records with an inconclusive call do not appear. Calls of active or inactive are those of the source. Rule for the calls: active = hit-call score of the fitted dose curve at least 0.9, where 1 is the maximum; inconclusive = response in the unintended direction; inactive = score below 0.9.

Test: ACEA_ER_80hr: ACEA Biosciences xCELLigence Real-Time Cell Analysis on Estrogen Receptor Agonism for Proliferation (AID 2282667)
Conditions: T47D proliferation, impedance (xCELLigence), 80 h
Summary of the method: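 Estrogen-driven proliferation is captured as electrode impedance in T47D cells 80 h after compound addition. Test articles ran at 8 concentrations, 1:4 dilutions from 100 uM final, in two replicate plates.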
With `CC(=O)C1C(=O)C=C(C)OC1=O` (stereo unspecified) the outcome was “inactive”. With `C[Si]1(C)N[Si](C)(C)N[Si](C)(C)N1` the outcome was “inactive”. In the case of `C=CCCCCCCCCC(=O)OCC`, the outcome was “inactive”. In the case of `CCCCCC(=O)O[C@]1(C(C)=O)CC[C@H]2[C@@H]3CCC4=CC(=O)CC[C@]4(C)[C@H]3CC[C@@]21C`, the AC50 was 0.00501 µM (active). For `CC(=N[Si](C)(C)C)O[Si](C)(C)C`, the AC50 was 0.0603 µM (active). For `C1CCCNCC1`, the outcome was “inactive”. For `CCCCCCC(O)CCOC(C)=O` (stereo unspecified), the outcome was “inactive”. With `NC(=O)c1cnccn1` the outcome was “inactive”. With `CCC(C)(CCCC(C)C)OC(C)=O` (stereo unspecified) the outcome was “inactive”. With `O=C(O)CS` the outcome was “inactive”. With `CCC(C)(C)C1CCC(OC)CC1` (stereo unspecified) the outcome was “inactive”. In the case of `CCC(=O)OCC=Cc1ccccc1`, the AC50 was 10.5 µM (active). In the case of `Cc1cccc(O)c1`, the outcome was “inactive”. For `CCCCCC1CCC(=O)O1` (stereo unspecified), the outcome was “inactive”. For `CCCC(O)C(CC)CO` (stereo unspecified), the outcome was “inactive”. With `CCCCCCOC(C)=O` the outcome was “inactive”. With `Cc1ccncc1` the outcome was “inactive”. With `CCCCCCCC1CCCC1=O` (stereo unspecified) the outcome was “inactive”. In the case of `OC[C@H]1O[C@@H](O[C@H]2[C@H](O)[C@@H](O)[C@H](O)O[C@@H]2CO)[C@H](O)[C@@H](O)[C@H]1O`, the outcome was “inactive”. For `CC(C)=CC(=O)O`, the AC50 was 3.27 µM (active). With `S=c1[nH][nH]c(=S)s1` the AC50 was 2.68 µM (active). In the case of `O=C(O)c1cccc(Cl)n1`, the outcome was “inactive”. With `CC1(C)[C@H](C=C(Cl)Cl)[C@H]1C(=O)OCc1cccc(Oc2ccccc2)c1` the outcome was “inactive”. For `CCC(C)(C)C1CCC(=O)CC1`, the outcome was “inactive”. For `O=Cc1ccccc1O`, the AC50 was 10.7 µM (active). With `O=C1OC2(c3ccc(O)cc3Oc3cc(O)ccc32)c2ccccc21` the outcome was “inactive”. With `CCCC1CCC(=O)CC1` the outcome was “inactive”. For `CCCCCCCCOC(C)=O`, the outcome was “inactive”. In the case of `OCCN1CCOCC1`, the outcome was “inactive”. In the case of `CCCCCc1cccc(=O)o1`, the outcome was “inactive”. With `CC1=C(C=O)C(C)(C)CCC1` the AC50 was 3.65 µM (active). In the case of `CC(C)COC(=O)c1ccccc1O`, the outcome was “inactive”. In the case of `C1COCO1`, the outcome was “inactive”. For `CCCCCCCCCCCCOC(C)=O`, the outcome was “inactive”. With `CC(O)COCC(C)O` (stereo unspecified) the outcome was “inactive”. For `CCCCC(CC)COC(=O)COc1ccc(Cl)cc1C` (stereo unspecified), the outcome was “inactive”.
